# According to PubChem BioAssay:
# Calls of active or inactive are those of the source.
# How the values were obtained:
# [1] = E. coli DRC41 culture turbidity changes, primary screen, E. coli filamentation inducer project, strain DRC41, OD650, 48 h (AID 1152);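 further: E. coli MC1000 strain DRC41 lacking acrAB efflux pump and sulA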; conditions: E. coli DRC41 (acrAB sulA), higher = more signal, called active from +8 up or from −8 down
# [2] = small-molecule binders of probe aLefty1, primary screen, biochemical, small-molecule microarray, 635/667 nm fluorescence (AID 1153); conditions: higher = more signal;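 further: score merges spot fluorescence with signal-to-noise ratio from the scanned slide images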
# [3] = PSAC antagonists in infected red cells, primary screen, cell-based, P. falciparum Indochina, OD700, 1 h (AID 1154); conditions: P. falciparum Indochina infected RBC osmotic lysis, higher = more signal, called active from +8 up or from −8 down
# [4] = PSAC antagonists in infected red cells, primary screen, cell-based, P. falciparum Indochina, OD700, 2 h (AID 1155);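 further: lysis reports solute entry through the parasite surface anion channel PSAC; channel blockers reduce lysis of infected cells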; conditions: P. falciparum Indochina infected erythrocytes, osmotic lysis OD700; higher = more signal, called active from +8 up or from −8 down
# [5] = osmotic lysis modulators in infected erythrocytes, primary screen, PSAC antagonist project, cell-based, P. falciparum Indochina, OD700, 3 h (AID 1156); conditions: higher = more signal, called active from +8 up or from −8 down
# [6] = PSAC antagonists in infected red cells, primary screen, cell-based, P. falciparum Indochina, OD700, 18 h (AID 1157); conditions: P. falciparum Indochina infected erythrocytes, osmotic lysis OD700, 18 h; higher = more signal, called active from +8 up or from −8 down
# [7] = modulators of S6 phosphorylation in cells, primary screen, cell-based, A549, cytoblot, luminescence, serum-stimulated (AID 1158); conditions: A549 phospho-S6 cytoblot, 5 h, higher = more signal;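 further: serum-stimulated A549 lung adenocarcinoma cells; signal is phosphorylated S6 detected by cytoblot immunostaining with HRP secondary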
# [8] = molecular target: NADPH oxidase 2 (Homo sapiens) (UniProt P04839); test: NOX2-dependent H2O2 signal modulators, primary screen, NOX inhibitor project, cell-based, HEK293-NOX2, PMA-stimulated, Amplex Red fluorescence (AID 1159); conditions: 45 min, higher = more signal, called active from +8 up or from −8 down; further: test concentration not given here
# [9] = molecular target: NADPH oxidase 4 (Homo sapiens) (UniProt Q9NPH5); test: NOX4-dependent H2O2 signal modulators, primary screen, NOX inhibitor project, cell-based, HEK293-NOX4, tetracycline-induced, Amplex Red fluorescence (AID 1160); conditions: 45 min, higher = more signal, called active from +8 up or from −8 down
# [10] = molecular target: NADPH oxidase 5 (Homo sapiens) (UniProt Q96PH1); test: NOX5-dependent H2O2 signal modulators, primary screen, NOX inhibitor project, cell-based, HEK293-NOX5, Amplex Red fluorescence (AID 1161); conditions: HEK293-NOX5, ionomycin, 45 min, higher = more signal
# NADPH oxidase 5 (Homo sapiens), sequence (Q96PH1 whole entry, looked up): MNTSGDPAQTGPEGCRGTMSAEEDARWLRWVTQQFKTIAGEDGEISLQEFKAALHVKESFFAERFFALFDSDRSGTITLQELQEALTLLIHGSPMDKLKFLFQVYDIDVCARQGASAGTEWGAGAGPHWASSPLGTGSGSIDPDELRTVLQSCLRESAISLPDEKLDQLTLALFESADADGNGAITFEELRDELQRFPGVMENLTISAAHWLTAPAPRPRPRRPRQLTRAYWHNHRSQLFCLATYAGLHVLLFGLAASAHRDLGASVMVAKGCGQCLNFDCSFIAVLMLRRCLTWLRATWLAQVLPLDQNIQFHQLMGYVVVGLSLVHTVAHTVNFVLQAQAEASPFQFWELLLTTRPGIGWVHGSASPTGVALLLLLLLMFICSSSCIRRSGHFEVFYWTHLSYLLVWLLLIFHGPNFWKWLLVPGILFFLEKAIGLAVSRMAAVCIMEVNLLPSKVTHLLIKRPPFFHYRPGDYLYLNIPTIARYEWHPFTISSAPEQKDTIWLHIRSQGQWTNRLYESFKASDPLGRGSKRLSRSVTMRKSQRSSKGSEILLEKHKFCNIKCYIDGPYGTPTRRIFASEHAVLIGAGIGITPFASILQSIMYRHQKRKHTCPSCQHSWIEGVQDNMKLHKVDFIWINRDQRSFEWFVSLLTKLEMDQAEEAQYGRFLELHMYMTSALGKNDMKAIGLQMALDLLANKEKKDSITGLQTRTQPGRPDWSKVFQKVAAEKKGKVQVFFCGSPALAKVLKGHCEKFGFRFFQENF
# NADPH oxidase 2 (Homo sapiens), sequence (P04839 whole entry, looked up): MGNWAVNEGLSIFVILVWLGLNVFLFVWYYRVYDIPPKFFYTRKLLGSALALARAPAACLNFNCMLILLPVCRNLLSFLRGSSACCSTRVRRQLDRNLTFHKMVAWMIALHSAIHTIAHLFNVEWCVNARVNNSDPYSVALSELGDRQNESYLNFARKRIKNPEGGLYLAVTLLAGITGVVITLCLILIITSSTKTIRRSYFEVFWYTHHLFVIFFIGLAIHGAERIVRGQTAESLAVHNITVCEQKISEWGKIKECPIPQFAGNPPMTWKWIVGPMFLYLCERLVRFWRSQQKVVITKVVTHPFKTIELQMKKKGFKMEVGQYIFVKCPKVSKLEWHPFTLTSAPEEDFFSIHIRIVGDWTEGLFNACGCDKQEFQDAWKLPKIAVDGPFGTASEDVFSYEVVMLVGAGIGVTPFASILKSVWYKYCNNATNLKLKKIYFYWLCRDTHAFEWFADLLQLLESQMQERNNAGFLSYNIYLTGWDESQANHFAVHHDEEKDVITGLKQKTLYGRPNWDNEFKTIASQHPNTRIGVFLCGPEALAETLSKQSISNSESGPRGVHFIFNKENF
# NADPH oxidase 4 (Homo sapiens), sequence (Q9NPH5 whole entry, looked up): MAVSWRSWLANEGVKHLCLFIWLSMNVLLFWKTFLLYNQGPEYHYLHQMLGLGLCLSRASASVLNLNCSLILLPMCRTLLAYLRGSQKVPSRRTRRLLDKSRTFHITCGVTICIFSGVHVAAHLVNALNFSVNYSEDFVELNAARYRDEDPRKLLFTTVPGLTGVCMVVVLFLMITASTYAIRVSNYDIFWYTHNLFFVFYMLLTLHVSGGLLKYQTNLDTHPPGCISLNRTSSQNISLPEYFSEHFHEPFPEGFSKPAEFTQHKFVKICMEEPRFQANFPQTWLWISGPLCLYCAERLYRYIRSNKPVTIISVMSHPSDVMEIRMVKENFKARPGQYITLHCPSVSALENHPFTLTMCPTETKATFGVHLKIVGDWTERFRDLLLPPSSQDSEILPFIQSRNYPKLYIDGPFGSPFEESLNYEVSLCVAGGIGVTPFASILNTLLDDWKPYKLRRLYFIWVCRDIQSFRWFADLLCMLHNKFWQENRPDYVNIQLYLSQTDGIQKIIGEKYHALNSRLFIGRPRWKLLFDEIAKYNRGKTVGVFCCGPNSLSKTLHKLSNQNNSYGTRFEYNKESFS
SMILES,z-score [1],composite z-score [2],z-score [3],z-score [4],z-score [5],z-score [6],z-score [7],z-score [8],z-score [9],z-score [10]
CC(=O)O[C@H]1C2=CO[C@H](C)[C@H]3[C@H]4C5=C([C@H](O)[C@H]6O[C@H]6C5=O)[C@H](OC4C)[C@@]23C(=O)[C@@H]2O[C@@H]21 (stereo not given in full),-0.16 (inactive),-0.0477,-0.312 (inactive),-0.431 (inactive),0.128 (inactive),0.1 (inactive),-1.05,-0.717 (inactive),-0.891 (inactive),-0.242
O=C1[C@H]2[C@H]3[C@H](O)[C@H](O)CC(=NOCc4ccccc4)[C@@H]3CC[C@H]2C(=O)N1c1ccc(F)cc1F,-0.246 (inactive),-0.391,1.17 (inactive),-0.56 (inactive),0.512 (inactive),-1.36 (inactive),2.35,-0.409 (inactive),0.18 (inactive),0.343
CCN1C(=O)[C@H]2[C@H]3[C@H](O)[C@H](O)CC(=NOC[C@H]4O[C@H](c5ccccc5)C=C[C@@H]4Oc4ccc(OC)cc4)[C@@H]3CC[C@H]2C1=O,0.575 (inactive),0.171,10.7 (active),1.65 (inactive),0.622 (inactive),0.809 (inactive),-0.763,0.863 (inactive),0.91 (inactive),0.456
O=C1[C@H]2[C@H]3[C@H](O)[C@H](O)CC(=NOC[C@@H](O)COCc4ccco4)[C@H]3CC[C@H]2C(=O)N1C[C@@H]1CCCO1,-0.362 (inactive),-0.324,0.342 (inactive),0.276 (inactive),-0.425 (inactive),0.33 (inactive),-0.637,0.276 (inactive),0.557 (inactive),-0.0426
CCOC(=O)[C@H](Cc1ccccc1)NC(=O)CCC1CC(OC(=O)NCc2cccc3ccccc23)CC2(CCCC(COC(=O)NCc3cccc(C(F)(F)F)c3)O2)O1 (stereo not given in full),0.263 (inactive),-0.0984,18.5 (active),2.83 (inactive),0.654 (inactive),0.493 (inactive),-0.283,0.402 (inactive),0.0385 (inactive),-0.162
C=CC[C@@H]1C=C[C@H](ON=C2[C@H]3CCn4c(=O)n(-c5ccccc5)c(=O)n4[C@H]3[C@H](O)[C@@H]3O[C@H]23)[C@@H](CO)O1,-0.263 (inactive),-0.28,1.56 (inactive),1.07 (inactive),0.204 (inactive),0.588 (inactive),-1.02,-0.276 (inactive),0.964 (inactive),0.394
CC(CCN1CCCCc2nc(C)c(C)cc21)=NO[C@@H](C)c1cn([C@H](CO)Cc2ccccc2)nn1,0.72 (inactive),0.0618,2.04 (inactive),0.32 (inactive),0.729 (inactive),0.367 (inactive),-0.11,-2.09 (inactive),-0.106 (inactive),-0.199
CC(CCN1CCc2nc(-c3ccccc3)c(-c3ccccc3)cc2C1)=NOC[C@@H](O)[C@H]1O[C@@H]2OC(C)(C)O[C@@H]2[C@H]1O,0.784 (inactive),-0.0099,1.47 (inactive),0.239 (inactive),0.318 (inactive),0.244 (inactive),-0.0979,-5.63 (inactive),-1.69 (inactive),-4.61
CCN1C(=O)[C@H]2[C@H]3[C@H](O)[C@H](O)CC(=NO[C@@H](C)c4cn([C@H](CO)Cc5ccccc5)nn4)[C@@H]3CC[C@H]2C1=O,0.115 (inactive),0.0618,0.202 (inactive),0.453 (inactive),0.357 (inactive),0.146 (inactive),-0.66,0.0799 (inactive),-2.08 (inactive),0.0391
CCOC(=O)[C@H](Cc1ccccc1)NC(=O)CCC1CC(OC(=O)NCCc2ccc(F)cc2)CC2(CCCC(COC(=O)NCC3CCCCC3)O2)O1 (stereo not given in full),1.08 (inactive),-0.0536,-0.0955 (inactive),0.672 (inactive),0.753 (inactive),0.416 (inactive),0.681,0.102 (inactive),1.12 (inactive),0.0102
CON=C[C@@H](C)[C@H](OCc1ccccc1)C(C)C,-2.85 (inactive),-0.378,0.0221 (inactive),0.234 (inactive),0.718 (inactive),-1.37 (inactive),0.564,-0.307 (inactive),-1.21 (inactive),-0.786
COC(=O)CC=C[C@@H](C)[C@@H](C=NO[C@@H](C)c1cc(-c2c(C)cc(C)cc2C)no1)NS(=O)(=O)c1ccc(C)cc1,-0.466 (inactive),0.0437,1.34 (inactive),-0.745 (inactive),0.971 (inactive),-1.89 (inactive),1.13,-0.868 (inactive),-0.115 (inactive),-1.47
CC(C)CON=C1C[C@@H](O)[C@@H](O)[C@@H]2[C@@H]3C(=O)N(c4cccc(Oc5ccccc5)c4)C(=O)[C@@H]3CC[C@@H]12,-0.211 (inactive),-0.321,2.34 (inactive),-0.696 (inactive),1.07 (inactive),-1.36 (inactive),0.6,-0.191 (inactive),0.352 (inactive),-0.51
CON=C1[C@H]2CCn3c(=O)n(-c4ccccc4)c(=O)n3[C@H]2[C@H](O)[C@@H]2O[C@H]12,-1.04 (inactive),-0.108,-0.713 (inactive),-1.53 (inactive),-0.801 (inactive),-1.77 (inactive),1.56,0.0197 (inactive),0.3 (inactive),1.26
CCc1cc2c(nc1CC)CCN(CCC(C)=NOC[C@H]1O[C@H](c3ccccc3)C=C[C@@H]1Oc1ccc(OC)cc1)C2,-0.563 (inactive),-0.0003,6.37 (inactive),-0.735 (inactive),2.37 (inactive),-1.62 (inactive),1.18,-1.83 (inactive),-0.845 (inactive),-2.68
Cc1ccc(S(=O)(=O)NC(CCc2ccccc2)CC(=O)C(C)(C)C)cc1 (stereo not given),-0.286 (inactive),-0.125,0.603 (inactive),0.0974 (inactive),-0.573 (inactive),0.124 (inactive),-0.566,-1.18 (inactive),0.0624 (inactive),-0.868
CC(C)(C)N1C(=O)[C@H]2[C@H]3[C@H](O)[C@H](O)CC(=O)[C@@H]3CC[C@H]2C1=O,-0.767 (inactive),-0.147,0.126 (inactive),0.0976 (inactive),-1.24 (inactive),-0.0131 (inactive),0.413,-3.23 (inactive),0.0825 (inactive),0.309
CCOC(=O)NN=C1C[C@@H](O)[C@@H](O)[C@@H]2[C@@H]3C(=O)N([C@@H](C)c4ccccc4)C(=O)[C@@H]3CC[C@@H]12,-0.0718 (inactive),-0.0523,-0.308 (inactive),0.0095 (inactive),-0.611 (inactive),-0.0871 (inactive),-0.25,-0.819 (inactive),0.589 (inactive),-0.143
COc1ccc(O[C@@H]2[C@H](O)CO[C@@H]2C=Cc2ccccc2)cc1,-1.74 (inactive),0.417,5.53 (inactive),-0.0327 (inactive),1.23 (inactive),-0.66 (inactive),1.49,0.561 (inactive),-0.92 (inactive),-2.07
CC(=O)OC[C@H]1O[C@H](CCON=C2[C@H]3CCn4c(=O)n(-c5ccccc5)c(=O)n4[C@H]3[C@H](O)[C@@H]3O[C@H]23)C=C[C@@H]1OC(C)=O,0.0711 (inactive),0.637,0.553 (inactive),0.0612 (inactive),-0.192 (inactive),0.269 (inactive),-0.84,-0.564 (inactive),0.0641 (inactive),-0.0303
COc1ccc(COC(=O)NN=C2C[C@@H](O)[C@@H](O)[C@@H]3[C@@H]4C(=O)N(c5ccc(F)cc5F)C(=O)[C@@H]4CC[C@H]23)cc1,-0.544 (inactive),0.545,30.2 (active),4.98 (inactive),2.52 (inactive),1.24 (inactive),-0.434,-0.407 (inactive),-0.481 (inactive),-0.876
COCOc1ccc(Br)cc1C(=O)[C@@H]1O[C@H]1c1cccc(OC)c1,0.467 (inactive),-0.0662,5.75 (inactive),1.12 (inactive),-0.23 (inactive),0.248 (inactive),-0.291,1 (inactive),-0.575 (inactive),-1.92
CC(=O)OC[C@H]1O[C@H](C#Cc2ccccc2)C=C[C@@H]1OC(C)=O,0.714 (inactive),-0.234,1.12 (inactive),-0.08 (inactive),-0.0923 (inactive),-0.219 (inactive),-0.283,1.61 (inactive),0.415 (inactive),1.54
CCOC(=O)C1=NO[C@@]2(C=C(Br)C3(OCCCO3)[C@H]3O[C@H]32)C1,0.721 (inactive),0.026,0.123 (inactive),0.105 (inactive),0.157 (inactive),-0.218 (inactive),-0.235,0.925 (inactive),-0.373 (inactive),0.43
CCOC(=O)[C@H](CC(C)C)NC(=O)CCC1CC(OC(=O)NCc2ccc3c(c2)OCO3)CC2(CCCC(COC(=O)NCCCN3CCCC3=O)O2)O1 (stereo not given in full),0.015 (inactive),0.0004,1.08 (inactive),0.448 (inactive),-0.447 (inactive),0.003 (inactive),0.375,0.242 (inactive),0.187 (inactive),0.32
CCC1=NOC(CCC2CC(OC(=O)NCc3cccc4c3OCO4)CC3(CCCC(COC(=O)NCCc4ccccc4OC)O3)O2)C1 (stereo not given),0.572 (inactive),-0.0573,15.9 (active),2.99 (inactive),-0.501 (inactive),0.568 (inactive),0.0314,0.642 (inactive),-0.115 (inactive),0.0819
